Test results: the supplement of paper PMC8728848
The entries come from a sample that favours the strongest signals as a whole.

Columns and labels:
Experiment in all cases: glycan array binding signal (z-score within array); higher = stronger binding
Conditions in all cases: glycan notation: IUPAC condensed, linker removed
[1] = biological target: Fuc(a1-2)Gal(b1-3)GalNAc(b1-3)Gal
Outline: (§1)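 The Consortium for Functional Glycomics database supplied 3228 glycan arrays, of which those lacking an available protein sequence were dropped. The binding signal, a within-array Z-score, was averaged across arrays of the same protein sequence and across linkers. Negative scores can be read as non-binding.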

[2] = biological target: Fuc(a1-2)Gal(b1-4)GlcNAc
Outline: as §1

[3] = biological target: Fuc(a1-2)Gal(b1-4)GlcNAc(b1-3)Gal(b1-4)GlcNAc
Outline: as §1

[4] = biological target: Fuc(a1-2)Gal(b1-4)GlcNAc6S
Outline: as §1

[5] = biological target: Fuc(a1-2)[Gal(a1-3)]Gal(b1-3)GlcNAc
Outline: as §1

[6] = biological target: Fuc(a1-3)[Gal3S(b1-4)]GlcNAc6S
Outline: as §1

[7] = biological target: Gal(b1-2)Gal
Outline: as §1

[8] = biological target: Gal(b1-3)GlcNAc(b1-2)Man(a1-3)[Gal(b1-3)GlcNAc(b1-2)Man(a1-6)]Man(b1-4)GlcNAc(b1-4)GlcNAc
Outline: as §1

[9] = biological target: Gal(b1-3)[Fuc(a1-4)]GlcNAc(b1-3)Gal(b1-4)[Fuc(a1-3)]GlcNAc
Outline: as §1

[10] = biological target: Gal(b1-4)GlcNAc(b1-3)[GlcNAc(b1-6)]Gal(b1-4)GlcNAc
Outline: as §1

[11] = biological target: Gal3S(b1-3)GlcNAc
Outline: as §1

[12] = biological target: Gal3S(b1-4)Glc6S
Outline: as §1

[13] = biological target: Gal3S(b1-4)[Fuc(a1-3)]Glc
Outline: as §1

[14] = biological target: GlcNAc(b1-3)Gal(b1-3)GalNAc
Outline: as §1

[15] = biological target: GlcNAc(b1-4)GlcNAc(b1-4)GlcNAc
Outline: as §1

[16] = biological target: GlcNAc(b1-4)GlcNAc(b1-4)GlcNAc(b1-4)GlcNAc(b1-4)GlcNAc
Outline: as §1

[17] = biological target: Man(a1-2)Man(a1-2)Man(a1-3)Man
Outline: as §1

[18] = biological target: Man(a1-2)Man(a1-3)[Man(a1-2)Man(a1-6)]Man(a1-6)[Man(a1-2)Man(a1-2)Man(a1-3)]Man(b1-4)GlcNAc(b1-4)GlcNAc
Outline: as §1

[19] = biological target: Man(a1-2)Man(a1-3)[Man(a1-6)]Man(a1-6)[Man(a1-2)Man(a1-3)]Man(b1-4)GlcNAc(b1-4)GlcNAc
Outline: as §1

[20] = biological target: Neu5Ac(a2-3)Gal(b1-4)[Fuc(a1-3)]GlcNAc(b1-6)[Gal(b1-3)]GalNAc
Outline: as §1

[21] = biological target: Neu5Ac(a2-6)Gal(b1-4)GlcNAc6S
Outline: as §1

B1: SLLPI (Mus musculus), Q9D9X8 (protein)
chain: MGICMSMYTQVLVPVDADGDHHILWSRFYERWGSCFNPCAGLVNCLPPHSSALYLCHRMEARSRAPRRQLCPPGITWLALAYLLSCLLASSKAKVFSRCELAKEMHDFGLDGYRGYNLADWVCLAYYTSGFNTNAVDHEADGSTNNGIFQISSRRWCRTLASNGPNLCRIYCTDLLNNDLKDSIVCAMKIVQEPLGLGYWEAWRHHCQGRDLSDWVDGCDF
[1]
  glycan array binding signal (z-score): 0.084
[2]
  glycan array binding signal (z-score): -0.019
[3]
  glycan array binding signal (z-score): -0.448
[4]
  glycan array binding signal (z-score): 0.445
[5]
  glycan array binding signal (z-score): -0.779
[6]
  glycan array binding signal (z-score): 3.34
[7]
  glycan array binding signal (z-score): 0.362
[8]
  glycan array binding signal (z-score): -0.288
[9]
  glycan array binding signal (z-score): -0.236
[10]
  glycan array binding signal (z-score): -0.03
[11]
  glycan array binding signal (z-score): 3.28
[12]
  glycan array binding signal (z-score): 3.45
[13]
  glycan array binding signal (z-score): 1.15
[14]
  glycan array binding signal (z-score): 3.21
[15]
  glycan array binding signal (z-score): 1.92
[16]
  glycan array binding signal (z-score): -0.401
[17]
  glycan array binding signal (z-score): -0.502
[18]
  glycan array binding signal (z-score): -0.652
[19]
  glycan array binding signal (z-score): 0.317
[20]
  glycan array binding signal (z-score): -0.335
[21]
  glycan array binding signal (z-score): 3.29
